Screening results deposited in PubChem BioAssay by National Center for Advancing Translational Sciences (NCATS).
Shown are actives, neighbours in structure and some others; about 2.4% of the full set was active somewhere.
Pol iota inh = qHTS for Inhibitors of Polymerase Iota. DNA polymerase iota (Homo sapiens), Q9UNA4. Pol iota fluorescent replication assay, 10 min. Potency, µM (titrated, usually from 115 µM), without a hit: at the top dose activity, negative = inhibition, hits mostly inhibitors. 390,000 compounds, 1% hits. AID 588590, 2011
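Fluorescent replication assay read twice, at 0 min and 10 min after adding 50 nM (final) substrate. Enzyme (10 nM) and compounds were first incubated 15 min at room temperature; enzyme-free buffer wells were negative controls.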
FEN1 inhibitor = qHTS Assay for the Inhibitors of Human Flap endonuclease 1 (FEN1). P39748. Recombinant FEN1 flap cleavage, fluorescence, 15 min. Potency, µM (top dose mostly 114 µM), inactives show at the highest dose activity change, negative = inhibition, hits mostly inhibitors. 390,000 compounds, 0.35% hits; further: on the % scale 0 is the no-effect control and ±100 the full control effect; nearly all actives have a fitted effect of over 65% in size
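Concentration–response screening of FEN1 (10 nM): 15 min compound preincubation at room temperature, reaction started with 50 nM substrate and read at 0 and 15 min. Corrected, normalized data were fitted by a four-parameter Hill equation.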
POLB inh = qHTS Assay for Inhibitors of DNA Polymerase Beta; P06746; Pol beta primer extension/strand displacement, fluorescence kinetic; Potency, µM (titrated, usually from 114 µM), inactives show at the highest dose activity change, negative = inhibition, actives largely listed as inhibitors; 340,000 compounds, 1.3% hits; further: on the % scale 0 is the no-effect control and ±100 the full control effect
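10 nM enzyme + cpd, 15 min RT; start with substrate 50 nM final; read 0 min and after 10 min RT. Corrected, normalized data; 4-parameter Hill curve fit.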
Pol eta inh = qHTS for Inhibitors of Polymerase Eta; Potency, µM (top dose mostly 114 µM), without a hit: at the top dose activity change, negative = inhibition, usual class: inhibitors; DNA polymerase eta (Homo sapiens), Q9Y253; recombinant Pol eta, fluorescent DNA replication assay; 390,000 compounds, 1.2% hits; AID 588591, 2011; further: on the % scale 0 is the no-effect control and ±100 the full control effect
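Fluorescent replication assay: 50 nM final substrate added after a 15 min room-temperature compound preincubation with 10 nM enzyme. Signal taken at 0 min and again at 10 min.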
Pol kappa inh = qHTS for Inhibitors of Polymerase Kappa; DNA polymerase kappa (Homo sapiens), Q9UBT6; purified Pol kappa, fluorescent DNA synthesis assay, 10 min; Potency, µM (highest dose often 107 µM), inactives show top-dose activity, negative = inhibition, most hits filed as inhibitors; 400,000 compounds, 0.53% hits; further: on the % scale 0 is the no-effect control and ±100 the full control effect
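Kinetic fluorescence screen: compound preincubated 15 min RT with 10 nM enzyme; 50 nM substrate (final) initiates; reads at 0/10 min.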
WRN inhibitor = qHTS for Inhibitors of WRN Helicase | WRN helicase unwinding, fluorescent forked duplex, kinetic | 360,000 compounds, 0.46% hits | Potency, µM (top dose mostly 114 µM), for inactives: at the top dose activity change, negative = inhibition, actives largely listed as inhibitors | Bifunctional 3'-5' exonuclease/ATP-dependent helicase WRN (Homo sapiens), Q14191 | AID 651768, 2012; further: on the % scale 0 is the no-effect control and ±100 the full control effect; nearly all actives have a fitted effect of over 55% in size
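Fluorescence dequenching readout, ex 525 nm/em 598 nm, kinetic mode: forked duplex DNA (100 nM final) with adjacent fluorophore and quencher unwound by WRN (20 nM final) with 2 mM ATP. Compound preincubation 15 min, room temperature.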
Starred values were filed as active, the others as inactive; ? = inconclusive; . = no result given; [ ] = dose if it differs, or a comment. The call rests on the fitted dose curve; in most records, active means well fitted curve in the direction sought with a large enough effect; inconclusive means small, poorly fitted or top-dose-only effect, or another doubt; inactive means no such curve, though single readings can be large; an effect the other way counts as inactive or inconclusive. Potency means the concentration at half of the fitted maximal effect.

SMILES	Pol iota inh	FEN1 inhibitor	POLB inh	Pol eta inh	Pol kappa inh	WRN inhibitor
Cc1ccc(-c2ccc(C(=O)Nc3ccccc3)o2)c2ccccc12	-3%	-23%	14%	-17%	-4%	-11%
CCOC(=O)c1nn(-c2ccccc2)c(=O)c2c(NC(C)=O)scc12	36%	5%	-24%	-7%	0%	-8%
COc1ccc(CNC(=O)Cn2c(=O)oc3cc(S(=O)(=O)NCc4ccccc4)ccc32)cc1	15%	-20%	?	5%	-7%[60.1 µM]	.
O=S(=O)(O)c1cccc2cccc(Nc3ccccc3)c12	28µM*	?	.	20µM*	?	3%[11.6 µM]
O=C(CSc1ccccc1F)NC(=O)NCc1ccco1	?	-1%	10µM*	?	-24%	4%[11.6 µM]
Cc1ccc(-c2nnc(Nc3cccc(C(F)(F)F)c3)c3ccccc23)cc1S(=O)(=O)N1CCOCC1	-4%	-17%	7%	-9%	-6%[60.1 µM]	.
O=C(CC1CCCCC1)N1CCCC(c2nc(-c3ccc(S(=O)(=O)N4CCCC4)cc3)no2)C1 (stereo unspecified)	?	-20%	35µM*	?	-6%[60.1 µM]	-26%
O=C(CSc1ccc(-c2ccco2)nn1)c1ccccc1	50µM*	1%	11µM*	-9%	?	?
Cc1cccc(C)c1NC(=O)Cn1cc(C(=O)C2CC2)c2ccccc21	-24%	-18%	-13%	6%	-10%	.
CCNS(=O)(=O)c1ccc2nc(NC(=O)c3cccnc3)sc2c1	9%	-16%	0%	-10%	-11%	-5%
CCCc1nc2oc3cc(OC)ccc3c(=O)c2c(=O)n1Cc1ccco1	?	-15%	45µM*	?	-43%	-29%
CCOC(=O)c1c(C)n(S(=O)(=O)c2ccc(C)cc2)c2ccc(NS(=O)(=O)c3ccc(C)cc3)cc12	30%	-22%	6%	-19%	3%	.
Cc1cc(C(=O)COC(=O)c2cc(O)c3ccccc3c2O)c(C)n1CC1CCCO1 (stereo unspecified)	53%	?	45µM*	-26%	-17%	?
COc1ccc2c(C)c(CCC(=O)NCCc3ccc(OC)c(OC)c3)c(=O)oc2c1	6%	1%	14%	-6%	17%	.
O=C(Cc1ccc(OCc2ccccn2)cc1)NO	55%	-14%	.	.	-21%	.
Cn1c2ccccc2c(=O)c2cc(C#CC3=CCCCC3)ccc21	4µM*	-11%	.	45µM*	?	-27%
COc1cc2c(NC3CCN(C(C)C)CC3)nc(N3CCCN(C)CC3)nc2cc1OCCOCCN(C)C	?	40µM*	.	.	-25%	.
CCCCCCc1cc2cc(-c3nnc(-c4ccccc4O)o3)c(=O)oc2cc1O	?	5%	?	1.8µM*	0%	-13%
O=C1NC(=S)N/C1=C/c1cccc([N+](=O)[O-])c1	47%	0%	5%	?	-5%	-9%
COc1ccc(/C=N/NC(=O)c2cccc(Br)c2)cc1Cn1cc(Cl)cn1	-17%	2%	-3%	-5%	0%	-17%
Cc1c(Cl)sn(-c2ccc(Cl)cc2)c1=O	64%	?	-1%	5%	-6%	16µM*
COc1cc(/C=N/NC(=O)c2cc3ccccc3cc2O)ccc1OCCN1CCCCC1	?	?	79µM*	-23%	-25%	-28%
